Where “and” joins values, the source holds several entries; their conditions need not be identical. Equal values may be shown once. Calls of active or inactive are those of the source.

Here are results for four compounds from PubChem BioAssay.

The subject of experiment [1] is Plasmodium falciparum Sir2 (PF13_0152, Sir2A). Description: pfSir2 binders on small-molecule microarrays, primary screen, biochemical, small-molecule microarray, 635 nm fluorescence (AID 1098).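 Also: score merges spot fluorescence intensity with its signal-to-noise ratio.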 To be noted: small-molecule microarray binding, fluorescence 635 nm; higher = more signal.
The nature of experiment [2]: small-molecule microarray binders of probe aDKK1, primary screen, biochemical, biotinylated probe, 635/667 nm fluorescence (AID 1099).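 Also: score merges 667nm spot fluorescence with signal to noise across triplicate slides.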 To be noted: higher = more signal.
Experiment [3] in a line: small-molecule microarray binders of probe aCHRDL2, primary screen, biochemical, biotinylated probe, 635/667 nm fluorescence (AID 1100). To be noted: higher = more signal.
Experiment [4] can be described thus: splicing luciferase reporter signal modulators, primary screen, spliceosome inhibition project, cell-based, HEK293, splice +/- reporter (AID 1101).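 Also: HEK293 cells carrying a splicing-competent luciferase reporter gene; test concentration not given here.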 The note with it: luminescence, 24 h, higher = more signal, called active from +8 up or from −8 down. In general terms: A reporter such as luciferase makes a cellular process visible.
Experiment [5] deals with Fibroblast growth factor 10 (Homo sapiens) (UniProt O15520). The experiment in a line: FGF10 binders on small-molecule microarrays, primary screen, biochemical, small-molecule microarray, 635 nm fluorescence (AID 1102). To be noted: FGF10 binding, fluorescence 635 nm, higher = more signal.
Experiment [6] relates to glycogen synthase kinase-3 (GSK3A per assay name; protocol says GSK3B). The experiment in a line: GSK3 binders on small-molecule microarrays, primary screen, biochemical, small-molecule microarray, 635 nm fluorescence, GSK3A (AID 1103). Also: the record names both GSK3A and GSK3B. The note with it: small-molecule microarray binding, fluorescence 635 nm; higher = more signal.
For experiment [7], the target named is Epidermal growth factor receptor (Homo sapiens) (UniProt P00533). Description: EGFR binders on small-molecule microarrays, primary screen, biochemical, small-molecule microarray, 635 nm fluorescence (AID 1104).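 Also: score merges 667 nm emission intensity with spot signal to noise over triplicate slides.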 The note with it: EGFR binding, higher = more signal.
For experiment [8], the target named is Follistatin-related protein 3 (Homo sapiens) (UniProt O95633). The experiment in a line: FSTL3 binders on small-molecule microarrays, primary screen, biochemical, small-molecule microarray, 635 nm fluorescence (AID 1105).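 Also: score merges emission near 667 nm and signal to noise per printed spot across three slides.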 The note with it: FSTL3 binding, higher = more signal.
Experiment [9] deals with Dickkopf-related protein 1 (Homo sapiens) (UniProt O94907). Description: DKK1 binders on small-molecule microarrays, primary screen, biochemical, small-molecule microarray, 635 nm fluorescence scan (AID 1106).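 Also: score merges emission near 667 nm with signal to noise over three replicate slides.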 The note with it: DKK1 binding, higher = more signal.
The subject of experiment [10] is Inhibin beta A chain (activin A). The experiment in a line: INHBA (activin A) binders on microarrays, primary screen, biochemical, small-molecule microarray, 635 nm fluorescence scan (AID 1107).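 Also: mouse activin A protein probed at 4.33 µg/mL on printed slides; score merges bound-protein fluorescence near 667 nm with spot signal-to-noise.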 To be noted: small-molecule microarray binding, higher = more signal.
Experiment [11] concerns Human papillomavirus type 1a protein E7 (residues 44-93). The experiment in a line: HPV1a E7 fragment binders on microarrays, primary screen, biochemical, small-molecule microarray, residues 44-93, 635 nm fluorescence (AID 1108).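 Also: E7 fragment applied at 1 µg/mL in TBST for 1 h at 4 C; score combines spot fluorescence with its signal to noise ratio.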 The note with it: small-molecule microarray binding, fluorescence 635 nm; higher = more signal.
Experiment [12] in a line: modulators of HCV replicon luciferase signal, primary screen, HCV replication inhibitor project, Huh7 cells, luciferase reporter (AID 1109).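 Also: huh7 hepatoma cells harbouring a luciferase neomycin HCV replicon reporter; luciferase luminescence as measure of HCV replicon replication; test concentration not given here.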 The note with it: 48 h, higher = more signal. In general terms: A replicon is a self-replicating genome or part of one, used to study replication in cells.
Experiment [13] concerns the target Left-right determination factor 2 (Homo sapiens) (UniProt O00292). The experiment in a line: LEFTY2 binders on small-molecule microarrays, primary screen, biochemical, small-molecule microarray, 635 nm fluorescence scan (AID 1110). The note with it: LEFTY2 binding, higher = more signal.
Experiment [14] addresses Calmodulin-1 (Homo sapiens) (UniProt P0DP23). Description: CALM1 binders on microarrays, EGTA buffer, profiling panel, biochemical, small-molecule microarray, Cy5-labelled CALM1 (AID 1111).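 Also: labelled calmodulin applied in Tris saline Tween buffer holding calcium plus EGTA and DTT.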 To be noted: Cy5-CALM1 binding fluorescence, higher = more signal.
For experiment [15] the target is unchanged. Description: calcium-bound CALM1 binders on microarrays, profiling panel, artefact control for SMM control-protein annotation, biochemical, small-molecule microarray, Cy5-labelled CALM1, plus calcium (AID 1112).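 Also: score merges spot fluorescence with signal to noise from triplicate slides.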 The note with it: Cy5-CALM1 binding fluorescence, higher = more signal.
The nature of experiment [16]: small-molecule microarray binders of probe aWnt5a, primary screen, biochemical, biotinylated probe, 635/667 nm fluorescence (AID 1113).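 Also: score merges 667 nm fluorescence intensity with signal-to-noise per printed feature.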 The note with it: higher = more signal.
Experiment [17] is described as follows: small-molecule microarray binders of probe aShh, primary screen, biochemical, biotinylated probe, 635/667 nm fluorescence (AID 1114).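 Also: probe is biotin-labelled aShh protein from a stem cell growth factor screen; measures binding of labelled protein to compounds printed on the slide; score merges feature fluorescence at 667 nm with signal-to-noise.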 To be noted: higher = more signal.
Experiment [18] can be described thus: small-molecule microarray binders of probe aNog, primary screen, biochemical, biotinylated probe, 635/667 nm fluorescence (AID 1115).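 Also: probe is biotinylated aNog protein used at 0.15 µg/mL for 1 h at 4 C; z-score combines 667 nm fluorescence of each spot with its signal to noise.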 The note with it: higher = more signal.
Experiment [19] has as its target Torsin-1A-interacting protein 1 (Homo sapiens) (UniProt Q5JTV8). Description: LAP1 binders from COS7 cell lysate, primary screen, small-molecule microarray, 635/667 nm fluorescence (AID 1116). The note with it: COS7-hLAP1 lysate binding, 635 nm fluorescence, higher = more signal.
Experiment [20] addresses Alpha-bungarotoxin (Bungarus multicinctus) (UniProt P60615). The experiment in a line: alpha-bungarotoxin binders on microarray, profiling panel, artefact control for SMM control protein annotation, biochemical, small-molecule microarray, Alexa647 label, 635/667 nm fluorescence (AID 1117). To be noted: alpha-BTX-A647 binding fluorescence, higher = more signal.

Follistatin-related protein 3 (Homo sapiens), sequence (O95633 whole entry, looked up): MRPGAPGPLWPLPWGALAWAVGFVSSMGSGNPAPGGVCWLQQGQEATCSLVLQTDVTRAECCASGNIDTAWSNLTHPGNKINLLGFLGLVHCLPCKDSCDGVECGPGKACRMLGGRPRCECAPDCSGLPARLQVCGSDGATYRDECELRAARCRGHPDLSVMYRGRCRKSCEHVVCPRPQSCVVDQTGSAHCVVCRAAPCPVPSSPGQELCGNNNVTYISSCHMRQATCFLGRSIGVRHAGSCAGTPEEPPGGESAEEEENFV
Torsin-1A-interacting protein 1 (Homo sapiens), sequence (Q5JTV8 whole entry, looked up): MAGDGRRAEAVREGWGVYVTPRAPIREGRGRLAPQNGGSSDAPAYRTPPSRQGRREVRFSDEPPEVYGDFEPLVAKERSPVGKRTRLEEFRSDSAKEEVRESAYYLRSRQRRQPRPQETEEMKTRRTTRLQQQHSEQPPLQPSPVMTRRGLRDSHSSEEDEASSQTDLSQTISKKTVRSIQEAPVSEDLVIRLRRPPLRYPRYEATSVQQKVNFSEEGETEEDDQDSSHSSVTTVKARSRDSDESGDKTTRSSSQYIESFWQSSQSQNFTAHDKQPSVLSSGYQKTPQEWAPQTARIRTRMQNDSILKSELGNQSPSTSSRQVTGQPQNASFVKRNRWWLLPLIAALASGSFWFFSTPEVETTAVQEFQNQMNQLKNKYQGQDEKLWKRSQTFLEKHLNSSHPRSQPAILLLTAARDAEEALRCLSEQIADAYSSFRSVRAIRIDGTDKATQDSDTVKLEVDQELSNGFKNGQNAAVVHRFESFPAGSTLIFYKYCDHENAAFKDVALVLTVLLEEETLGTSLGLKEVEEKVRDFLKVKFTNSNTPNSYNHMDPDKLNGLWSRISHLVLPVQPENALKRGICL
Epidermal growth factor receptor (Homo sapiens), sequence (P00533 whole entry, looked up): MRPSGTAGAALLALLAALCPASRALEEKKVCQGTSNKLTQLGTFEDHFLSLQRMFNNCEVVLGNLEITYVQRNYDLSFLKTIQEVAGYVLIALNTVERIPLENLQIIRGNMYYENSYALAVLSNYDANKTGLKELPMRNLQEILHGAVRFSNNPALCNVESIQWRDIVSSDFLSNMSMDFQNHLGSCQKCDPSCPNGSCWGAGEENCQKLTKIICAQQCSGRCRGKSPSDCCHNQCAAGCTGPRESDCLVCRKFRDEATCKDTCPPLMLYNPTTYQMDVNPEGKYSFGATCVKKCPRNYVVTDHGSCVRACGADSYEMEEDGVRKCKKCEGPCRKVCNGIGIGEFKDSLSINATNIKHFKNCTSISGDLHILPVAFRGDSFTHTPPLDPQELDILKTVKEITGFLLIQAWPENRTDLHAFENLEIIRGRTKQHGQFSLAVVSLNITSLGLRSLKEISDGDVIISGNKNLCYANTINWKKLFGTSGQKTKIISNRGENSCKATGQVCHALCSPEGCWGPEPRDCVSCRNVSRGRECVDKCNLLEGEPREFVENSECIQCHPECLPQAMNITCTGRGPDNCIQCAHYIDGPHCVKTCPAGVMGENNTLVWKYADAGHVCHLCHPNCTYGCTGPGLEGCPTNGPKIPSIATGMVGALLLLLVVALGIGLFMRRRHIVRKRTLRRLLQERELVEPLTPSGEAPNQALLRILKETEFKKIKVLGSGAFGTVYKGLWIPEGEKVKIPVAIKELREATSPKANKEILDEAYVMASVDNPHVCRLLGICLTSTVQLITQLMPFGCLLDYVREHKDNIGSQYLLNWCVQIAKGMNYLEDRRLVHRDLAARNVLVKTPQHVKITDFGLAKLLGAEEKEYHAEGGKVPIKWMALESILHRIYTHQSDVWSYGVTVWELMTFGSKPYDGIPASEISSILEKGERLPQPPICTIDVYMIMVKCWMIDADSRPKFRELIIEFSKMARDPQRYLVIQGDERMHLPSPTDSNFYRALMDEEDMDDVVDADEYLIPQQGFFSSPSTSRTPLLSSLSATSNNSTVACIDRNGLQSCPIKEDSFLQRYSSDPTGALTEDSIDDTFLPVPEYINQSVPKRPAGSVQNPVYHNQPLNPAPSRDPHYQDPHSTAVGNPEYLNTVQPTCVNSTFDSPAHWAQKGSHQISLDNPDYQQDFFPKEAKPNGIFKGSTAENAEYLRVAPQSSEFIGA
Dickkopf-related protein 1 (Homo sapiens), sequence (O94907 whole entry, looked up): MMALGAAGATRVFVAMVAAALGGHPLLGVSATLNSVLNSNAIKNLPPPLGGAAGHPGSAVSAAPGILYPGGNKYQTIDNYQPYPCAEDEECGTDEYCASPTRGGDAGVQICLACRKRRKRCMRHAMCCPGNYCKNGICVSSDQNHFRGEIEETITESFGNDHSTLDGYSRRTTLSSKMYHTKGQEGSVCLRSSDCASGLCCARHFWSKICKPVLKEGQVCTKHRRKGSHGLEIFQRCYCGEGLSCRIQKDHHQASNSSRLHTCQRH
Left-right determination factor 2 (Homo sapiens), sequence (O00292 whole entry, looked up): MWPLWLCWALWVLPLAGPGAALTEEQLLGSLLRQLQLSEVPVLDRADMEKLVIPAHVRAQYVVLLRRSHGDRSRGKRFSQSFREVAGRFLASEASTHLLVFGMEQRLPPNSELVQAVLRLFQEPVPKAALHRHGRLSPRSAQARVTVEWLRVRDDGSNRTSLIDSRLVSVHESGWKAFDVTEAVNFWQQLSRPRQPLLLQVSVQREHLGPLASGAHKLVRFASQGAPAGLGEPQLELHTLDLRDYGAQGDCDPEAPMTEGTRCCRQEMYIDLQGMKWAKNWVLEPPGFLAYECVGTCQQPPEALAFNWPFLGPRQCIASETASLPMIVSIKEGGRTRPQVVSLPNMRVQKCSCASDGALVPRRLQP
Fibroblast growth factor 10 (Homo sapiens), sequence (O15520 whole entry, looked up): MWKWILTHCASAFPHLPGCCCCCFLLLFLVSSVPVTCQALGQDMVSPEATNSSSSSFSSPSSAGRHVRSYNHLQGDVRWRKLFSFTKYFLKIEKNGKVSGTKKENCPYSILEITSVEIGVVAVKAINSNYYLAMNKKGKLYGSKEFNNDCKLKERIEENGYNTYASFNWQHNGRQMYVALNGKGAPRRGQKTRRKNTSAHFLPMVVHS
Alpha-bungarotoxin (Bungarus multicinctus), sequence (P60615 whole entry, looked up): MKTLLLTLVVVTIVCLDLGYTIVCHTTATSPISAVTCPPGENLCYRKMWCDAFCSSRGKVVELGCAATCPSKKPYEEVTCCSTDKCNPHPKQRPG

With `COC(=O)C1=C(C)N(Cc2ccccc2)C2=C3C(=O)N(C)C(=O)[C@@H]3[C@@](O)(C(=O)OC)C(=O)N2[C@@H]1c1ccccc1`, the composite z-score in experiment [1] was -0.0387 and 0.0245; in experiment [2], 0.0287 and -0.103; in [3], -0.282 and -0.486; in experiment [5] it was 0.786 and 0.387; in experiment [6] it was 0.0745 and 0.608; in [7], 0.533 and 0.834. For the same compound, the composite z-score in [8] was 0.285 and 0.502; in experiment [9] it was 0.103 and 0.211; in [10], 0.476 and 0.292; in experiment [11], -0.517 and 0.0656; in experiment [13] it was 0.356 and 0.796; in [14] it was -0.403 and -0.324. Moreover, the composite z-score in [15] was -0.668 and -0.691; in experiment [16], -0.124 and -0.0735; in [17], -0.0035 and -0.16; in experiment [18], -0.0705 and -0.272; in [19], 0.015 and -0.101; in [20] it was 0.871 and 0.167. The z-score is -0.18 (inactive) and -0.675 (inactive) in experiment [4]; -0.0888 and 1.05 in experiment [12].
`C[C@@H]1CC[C@H]2C(=O)N3[C@@H](CC[C@@H](C)[C@@H]3c3ccc(-c4ccco4)cc3)C(=O)N2[C@H]1c1ccc(-c2ccco2)cc1`: the composite z-score in experiment [1] is 1.22 and 1.69; in experiment [2], 0.289 and 0.596; in experiment [3], 0.0051 and 1.11; in experiment [5] it was 0.765 and 1.37; in experiment [6], 1.32 and 1.28; in experiment [7] it was 0.737 and 1.7. Besides, the composite z-score in experiment [8] was 1.36 and 1.4; in experiment [9] it was 1.25 and 1.68; in [10], 1.01 and 1.92; in experiment [11], -0.496 and 0.292; in experiment [13], 0.714 and 1.31; in experiment [14] it was 1.07 and -0.328. The composite z-score in experiment [15] is -0.355 and -1.5; in experiment [16] it was -0.113 and 0.0579; in experiment [17], 0.166 and -0.0626; in [18] it was 0.274 and 0.223; in experiment [19], 1.07 and 0.704; in [20], 1.92 and 3.43. In addition, the z-score is -0.328 (inactive) and -1.24 (inactive) in experiment [4]; -0.207 and -0.734 in [12].
For `COC(=O)[C@@]1(Cc2ccc(OC)cc2)[C@H]2c3cc(C(=O)N(C)C)n(Cc4ccc(O)c(OC)c4)c3C[C@H]2CN1C(=O)c1ccccc1`, the composite z-score in [1] is 1.17 and 1.27; in experiment [2] it was 0.714 and 0.773; in experiment [3] it was 1.08 and 0.94; in experiment [5] it was 0.113 and 1.15; in experiment [6], 0.568 and -0.198; in experiment [7], -0.14 and -0.143. Also, the composite z-score was 0.418 and 0.592 in experiment [8]; -0.529 and -0.128 in [9]; 0.876 and 0.416 in [10]; 1.31 and 1.43 in [11]; -0.3 and -0.586 in experiment [13]; 2.32 and 1.21 in experiment [14]. Also, the composite z-score was 0.88 and 0.206 in experiment [15]; -0.208 and 0.201 in experiment [16]; -0.374 and 0.632 in experiment [17]; 0.231 and 1.94 in experiment [18]; 2.63 and 1.12 in [19]; 0.526 and 0.245 in [20]. Besides, the z-score in experiment [4] was -2.55 (inactive) and -2.51 (inactive); in experiment [12] it was -1.33 and -1.83.
Consider `C[C@@H]1CC[C@H]2C(=O)O[C@H](CN=[N+]=[N-])CN2[C@H]1c1ccc(Br)cc1`, for which the composite z-score was -0.0157 and 0.121 in experiment [1]; 0.117 and -0.31 in experiment [2]; -0.444 and -0.466 in experiment [3]; 0.152 and -0.213 in [5]; -0.267 and -0.529 in experiment [6]; 0.0267 and 0.0063 in experiment [7]. The composite z-score in experiment [8] is -0.237 and -0.547; in experiment [9] it was 0.342 and -0.127; in experiment [10], 0.746 and 0.78; in experiment [11], -0.322 and -0.172; in experiment [13], 0.0584 and 0.213; in [14] it was -0.425 and -0.201. The composite z-score was -0.306 and -0.544 in [15]; -0.124 in experiment [16]; -0.174 and -0.0769 in experiment [17]; 0.0078 and -0.196 in experiment [18]; -0.21 and 0.116 in [19]; 0.089 and 0.397 in [20]. Further, the z-score was 0.254 (inactive) and -0.0654 (inactive) in experiment [4]; -0.0944 and 0.335 in [12].
